Experiment [1] in a line: Nuclear factor erythroid 2-related factor 2/antioxidant responsive element (Nrf2/ARE) small molecule agonists: qHTS cell viability counter screen in human keratinocytes (AID 1919968; active = well fitted curve in the direction sought with a large enough effect in the repeat runs; an effect the other way counts as inactive or inconclusive; note: nearly all actives have a fitted effect of over 55% in size). The method in brief: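 KeratinoSens cells (HaCaT keratinocytes stably carrying an ARE-luciferase reporter) were seeded at 1,500 cells/well and rested 5 h at 37 C/5% CO2. They were then exposed to compounds in DMSO for 23 h. Viability was read by CellTiter-Fluor fluorescence after 1 h.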

Experiment [2] in a line: Nuclear factor erythroid 2-related factor 2/antioxidant responsive element (Nrf2/ARE) small molecule agonists: luciferase reporter gene qHTS assay in human keratinocytes (AID 1919969). Note: nearly all actives have a fitted effect of over 35% in size. Note: potency is the fitted concentration of half-maximal effect.
Experiment [3] deals with Gonadotropin-releasing hormone receptor (Homo sapiens) (UniProt P30968). The experiment can be described thus: Human gonadotropin-releasing hormone receptor (GnRHR) small molecule agonists, calcium flux assay in GnRHR-HEK293 cells (AID 1920063). Note: nearly all actives have a fitted effect of over 35% in size. A digest of the protocol: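 HEK293 cells stably expressing human GnRHR were plated 18 h at 37 °C, loaded with calcium dye 1 h at 37 °C, then given compound in agonist mode; fluorescence (Ex/Em 480/540) read kinetically for 3 min at 1 s intervals.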

For experiment [4], the target named is KiSS-1 receptor (Homo sapiens) (UniProt Q969F8). The experiment is described as follows: Human kisspeptin (KISS1R) small molecule agonists, calcium flux assay in KISS1R-HEK293 cells (AID 1920064; active = well fitted curve in the direction sought with a large enough effect in the repeat runs; an effect the other way counts as inactive or inconclusive). A digest of the protocol: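 HEK293 cells stably expressing human KISS1R were plated 18 h at 37 °C, loaded with calcium dye for 1 h at 37 °C, then given compound by pin tool. Fluorescence (Ex/Em 480/540) was read kinetically for 3 min.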

The nature of experiment [5]: G protein-coupled receptor (GPCR) small molecule agonists, calcium flux assay: HEK293 wild type cell line counter screen (AID 1920065). The method in brief:
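Cells were plated and cultured 18 h at 37 C/5% CO2, then loaded with calcium dye for 1 h at 37 C. Compounds in DMSO were pin-transferred in agonist mode, and fluorescence (Ex/Em 480/540) was read kinetically for 3 min at 1 s intervals.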

A short description of experiment [6]: p53 small molecule agonists, cell-based qHTS assay with human liver microsomes (AID 1963577).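 Note: p53 response element beta-lactamase reporter cells with liver microsomes plus NADPH.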 The method in brief: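 Steps: plate p53RE-bla cells, incubate 5 h at 37 C; add compound in DMSO; add microsomes (0.5 mg/mL final) and NADPH (0.5 mg/mL final); incubate 16 h at 37 C; add LiveBLAzer, 2 h RT; read fluorescence.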
Experiment [7] can be described thus: p53 small molecule agonists, cell-based qHTS assay with rat liver microsomes (AID 1963578). A digest of the protocol: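 Metabolic activation is supplied by rat liver microsomes with NADPH (each 0.5 mg/mL final). p53RE-bla cells incubate with compound 16 h at 37 C; reporter activity is measured by LiveBLAzer fluorescence.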
Experiment [8] can be described thus: p53 small molecule agonists, cell-based qHTS assay with human liver microsomes: qHTS cell viability counter screen (AID 1963579). Note: nearly all actives have a fitted effect of over 45% in size. The method in brief: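 After the 460/530 nm beta-lactamase read, CellTiter-Glo was added to the same wells and luminescence measured after 30 min at room temperature, giving viability of p53RE-bla cells treated 16 h with compounds plus microsomes and NADPH.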

Experiment [9] can be described thus: p53 small molecule agonists, cell-based qHTS assay with rat liver microsomes: qHTS cell viability counter screen (AID 1963580). Note: nearly all actives have a fitted effect of over 45% in size. The method in brief:
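p53RE-bla HCT-116 cells (4,000/well) rested 5 h at 37 C, then given Tox21 compounds in DMSO with rat liver microsomes (0.5 mg/mL final) plus NADPH (0.5 mg/mL final) for 16 h at 37 C. Viability read by CellTiter-Glo luminescence after 30 min at room temperature.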

Experiment [10] can be described thus: p53 small molecule agonists, cell-based qHTS assay: qHTS cell viability counter screen (AID 1963581). Note: nearly all actives have a fitted effect of over 45% in size. The method in brief: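 p53RE-bla HCT-116 cells were exposed to compounds for 16 h at 37 C; after the beta-lactamase FRET read in the same wells, CellTiter-Glo was added and luminescence (intracellular ATP) read after 30 min at room temperature.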
The nature of experiment [11]: p53 small molecule agonists, cell-based qHTS assay (AID 1963582; active = well fitted activation curve with a large enough effect in the signal ratio in the repeat runs, not every such curve was filed as active; the % refers to the signal ratio). A digest of the protocol:
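p53RE-bla beta-lactamase reporter cells rested 5 h at 37 C/5% CO2, then received compounds in DMSO by pin transfer and were incubated 16 h at 37 C. LiveBLAzer B/G FRET substrate was loaded for 2 h at room temperature before fluorescence reading.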

Experiment [12] concerns the target 5-hydroxytryptamine receptor 2A (Homo sapiens) (UniProt P28223). The experiment can be described thus: 5-hydroxytryptamine receptor 2A (HTR2A) small molecule antagonists, cell-based qHTS assay (AID 1963586). Note: nearly all actives have a fitted effect of over 45% in size. A digest of the protocol: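 Antagonist-mode intracellular calcium assay: DOI (4 nM) added after 5 min compound pre-incubation at room temperature to dye-loaded HTR2A-CHO cells. Fluorescence followed for 3 min, sampled every second.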

For experiment [13] the target is unchanged. The experiment is described as follows: 5-hydroxytryptamine receptor 2A (HTR2A) small molecule agonists, cell-based qHTS assay (AID 1963587). Note: nearly all actives have a fitted effect of over 30% in size. The method in brief:
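HTR2A-CHO cells, plated 18 h at 37 C/5% CO2, dye-loaded 1 h at 37 C; compounds in DMSO added by pin tool (agonist mode). Intracellular calcium flux read as kinetic fluorescence on FDSS over 2 min at 1 s intervals.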

In experiment [14] the target is Muscarinic acetylcholine receptor M1 (Homo sapiens) (UniProt P11229). The experiment is described as follows: Cholinergic receptor muscarinic 1 (CHRM1) small molecule antagonists, cell-based qHTS assay (AID 1963588). Note: nearly all actives have a fitted effect of over 40% in size. The method in brief:
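CHRM1-CHO calcium-flux assay, antagonist mode. Cells were seeded 18 h, dye-loaded 1 h at 37 C and given compound for 5 min at RT, then acetylcholine was added at 50nM. FDSS fluorescence was read 3 min; 15 concentrations, three runs.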

For experiment [15] the target is unchanged. The experiment can be described thus: Cholinergic receptor muscarinic 1 (CHRM1) small molecule agonists, cell-based qHTS assay (AID 1963589). Note: nearly all actives have a fitted effect of over 35% in size. The method in brief: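 CHO cells stably expressing human CHRM1, seeded 18 h at 37 C/5% CO2, dye-loaded 1 h at 37 C, then given compound in agonist mode; intracellular calcium fluorescence read kinetically at 1 s intervals. Fifteen concentrations, three independent runs.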

Experiment [16] in a line: cAMP Responsive Elements (CRE) small molecule agonists, cell-based qHTS assay (AID 1963590). A digest of the protocol: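 CRE-bla HEK 293T cells in DMEM with 10% dialyzed FBS, NEAA, pyruvate and 25 mM HEPES were plated 18 h at 37 C/5% CO2, then exposed to compounds in DMSO for 3 h before LiveBLAzer B/G FRET substrate addition.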
A short description of experiment [17]: cAMP Responsive Elements (CRE) small molecule antagonists, cell-based qHTS assay (AID 1963591; active = well fitted inhibition curve with a large enough effect in the signal ratio in the repeat runs, not every such curve was filed as active; the % refers to the signal ratio). A digest of the protocol: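 CRE-bla HEK293T cells were plated 18 h at 37 °C/5% CO2, pinned with compound in DMSO, then stimulated with NKH477 at 0.25 uM final for 3 h. LiveBLAzer B/G FRET substrate was added and plates incubated 2 h at room temperature.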
For experiment [18], the target named is Beta-2 adrenergic receptor (Homo sapiens) (UniProt P07550). The experiment can be described thus: Adrenergic beta2 receptor (ADRB2) small molecule antagonists, cell-based qHTS assay (AID 1963592). Note: series mostly up to about 92 µM; nearly all actives have a fitted effect of over 50% in size. The method in brief:
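Cells (CHO, stable ADRB2 overexpression) incubated 18-20hr at 37C; compounds added from DMSO; agonist mix (1nM isoproterenol, 100uM IBMX, 25uM Ro-20-1724) added; 0.5hr RT; d2-cAMP and anti-cAMP-cryptate added; 1hr RT; 665/615 nm read.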

The target in experiment [19] is D(2) dopamine receptor (Homo sapiens) (UniProt P14416). The experiment is described as follows: Dopamine D2 receptor (DRD2) small molecule agonists, cell-based qHTS assay (AID 1963594). Note: nearly all actives have a fitted effect of over 35% in size. The method in brief: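 HEK293 cells stably expressing DRD2 were cultured 24 h at 37 C, then given Ro20-1724 (0.1 mM final) and compounds for 10 min at room temperature. NKH477 (200nM) was then added for 30 min. cAMP was read by HTRF.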

For experiment [20] the target is unchanged. The experiment can be described thus: Dopamine D2 receptor (DRD2) small molecule antagonists, cell-based qHTS assay (AID 1963595; active = well fitted inhibition curve with a large enough effect in the signal ratio in the repeat runs, with a control signal flat; the % refers to the signal ratio). A digest of the protocol: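 HTRF cAMP read-out at 665 and 620 nm emission (340 nm excitation). Antagonist mode: compounds were tested against 12 nM quinpirole in DRD2-HEK293 cells, with 200 nM NKH477 raising cAMP and 0.1 mM Ro20-1724 blocking its breakdown.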

Results filed as inconclusive are left out. Active and inactive are the calls of the source. Unless noted, calls come from the whole dose curve.

Sequence of KiSS-1 receptor (Homo sapiens) (Q969F8 whole entry, looked up): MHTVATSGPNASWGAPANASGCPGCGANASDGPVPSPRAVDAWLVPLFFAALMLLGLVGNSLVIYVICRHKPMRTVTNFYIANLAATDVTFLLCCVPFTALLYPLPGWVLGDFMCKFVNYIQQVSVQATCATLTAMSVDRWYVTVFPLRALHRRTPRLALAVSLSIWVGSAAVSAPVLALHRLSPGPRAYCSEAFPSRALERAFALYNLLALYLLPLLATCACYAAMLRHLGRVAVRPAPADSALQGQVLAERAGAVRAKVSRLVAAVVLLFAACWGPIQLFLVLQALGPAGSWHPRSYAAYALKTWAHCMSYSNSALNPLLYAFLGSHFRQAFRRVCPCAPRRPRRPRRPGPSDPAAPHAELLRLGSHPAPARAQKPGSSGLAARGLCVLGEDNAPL
Sequence of D(2) dopamine receptor (Homo sapiens) (P14416 whole entry, looked up): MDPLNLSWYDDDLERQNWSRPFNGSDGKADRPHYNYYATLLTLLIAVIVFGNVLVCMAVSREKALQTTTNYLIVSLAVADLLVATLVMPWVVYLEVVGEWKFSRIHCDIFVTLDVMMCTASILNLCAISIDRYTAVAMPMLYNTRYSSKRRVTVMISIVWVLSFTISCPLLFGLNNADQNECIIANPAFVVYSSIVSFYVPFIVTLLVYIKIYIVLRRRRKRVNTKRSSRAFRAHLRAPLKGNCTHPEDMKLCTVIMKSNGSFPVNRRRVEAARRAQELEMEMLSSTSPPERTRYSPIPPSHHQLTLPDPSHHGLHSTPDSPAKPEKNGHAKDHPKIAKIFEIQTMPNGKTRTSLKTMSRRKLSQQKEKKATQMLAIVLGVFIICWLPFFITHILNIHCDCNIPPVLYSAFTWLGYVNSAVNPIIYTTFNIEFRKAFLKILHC
Sequence of Beta-2 adrenergic receptor (Homo sapiens) (P07550 whole entry, looked up): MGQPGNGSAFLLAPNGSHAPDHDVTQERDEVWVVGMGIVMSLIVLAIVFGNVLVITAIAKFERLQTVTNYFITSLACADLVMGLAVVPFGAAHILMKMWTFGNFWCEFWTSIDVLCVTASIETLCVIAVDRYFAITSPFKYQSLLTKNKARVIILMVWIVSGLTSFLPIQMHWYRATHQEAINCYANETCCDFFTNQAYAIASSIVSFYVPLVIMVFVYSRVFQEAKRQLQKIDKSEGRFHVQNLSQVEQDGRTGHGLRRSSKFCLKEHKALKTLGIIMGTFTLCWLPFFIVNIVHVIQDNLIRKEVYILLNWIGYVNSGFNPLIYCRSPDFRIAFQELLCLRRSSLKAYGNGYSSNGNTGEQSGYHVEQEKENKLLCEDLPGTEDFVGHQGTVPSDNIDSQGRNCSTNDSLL
Sequence of 5-hydroxytryptamine receptor 2A (Homo sapiens) (P28223 whole entry, looked up): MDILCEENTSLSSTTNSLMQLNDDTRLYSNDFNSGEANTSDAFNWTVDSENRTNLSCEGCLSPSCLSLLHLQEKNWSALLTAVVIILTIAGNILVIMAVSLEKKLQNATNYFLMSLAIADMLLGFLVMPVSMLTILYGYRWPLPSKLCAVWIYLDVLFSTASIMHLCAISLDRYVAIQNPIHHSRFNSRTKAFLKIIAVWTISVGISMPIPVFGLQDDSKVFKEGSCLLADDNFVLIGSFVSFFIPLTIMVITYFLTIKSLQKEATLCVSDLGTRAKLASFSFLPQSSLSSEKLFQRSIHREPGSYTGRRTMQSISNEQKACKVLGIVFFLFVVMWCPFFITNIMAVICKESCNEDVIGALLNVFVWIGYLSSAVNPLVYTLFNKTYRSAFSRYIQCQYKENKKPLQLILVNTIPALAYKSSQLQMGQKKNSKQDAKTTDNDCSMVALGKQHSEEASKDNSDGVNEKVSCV
Sequence of Gonadotropin-releasing hormone receptor (Homo sapiens) (P30968 whole entry, looked up): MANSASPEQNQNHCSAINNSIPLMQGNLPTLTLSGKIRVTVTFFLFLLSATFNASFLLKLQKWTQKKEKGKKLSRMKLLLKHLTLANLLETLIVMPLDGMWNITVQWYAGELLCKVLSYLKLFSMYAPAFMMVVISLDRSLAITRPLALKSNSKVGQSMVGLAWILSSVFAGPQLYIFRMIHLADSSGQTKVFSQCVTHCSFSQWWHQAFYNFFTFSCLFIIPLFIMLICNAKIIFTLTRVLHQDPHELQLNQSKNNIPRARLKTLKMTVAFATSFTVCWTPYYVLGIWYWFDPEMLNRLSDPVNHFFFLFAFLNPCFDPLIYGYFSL
Sequence of Muscarinic acetylcholine receptor M1 (Homo sapiens) (P11229 whole entry, looked up): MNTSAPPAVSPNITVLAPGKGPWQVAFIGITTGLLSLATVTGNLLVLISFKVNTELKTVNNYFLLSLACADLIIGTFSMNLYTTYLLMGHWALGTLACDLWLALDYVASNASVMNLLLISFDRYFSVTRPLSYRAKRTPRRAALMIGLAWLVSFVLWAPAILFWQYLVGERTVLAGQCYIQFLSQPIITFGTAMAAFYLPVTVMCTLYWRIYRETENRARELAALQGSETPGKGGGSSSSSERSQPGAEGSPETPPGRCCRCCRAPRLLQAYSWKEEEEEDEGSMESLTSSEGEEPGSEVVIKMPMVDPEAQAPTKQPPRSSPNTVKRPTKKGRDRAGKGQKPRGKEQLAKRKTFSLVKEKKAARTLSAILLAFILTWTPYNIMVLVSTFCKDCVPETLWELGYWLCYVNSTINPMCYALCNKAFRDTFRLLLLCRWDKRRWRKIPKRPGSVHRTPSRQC

Consider `CCOC(=O)C1OC1(C)c1ccccc1` (centres undefined), for which the Potency result in experiment [1], in experiment [2], in experiment [3], in [4], in experiment [5] and in experiment [6] was “inactive” each time. The Potency result in experiment [7], in experiment [8], in [9], in experiment [10], in [11] and in experiment [12] was “inactive” throughout. Also, the Potency entry in experiment [13], in experiment [14], in [15], in experiment [16], in [17] and in experiment [18] was “inactive” each time. The Potency entry in experiment [19] and in experiment [20] was “inactive” each time.

As for `CCCC(C)(COC(N)=O)COC(=O)NC(C)C` (centres undefined), the Potency entry in [1], in [2], in experiment [3], in experiment [4], in experiment [5] and in experiment [6] was “inactive” in each case. Also, the Potency result in experiment [7], in [8], in [9], in experiment [10], in [11] and in experiment [12] was “inactive” throughout. Also, the Potency result in [13], in [14], in experiment [15], in experiment [16], in [17] and in experiment [18] was “inactive” each time. The Potency entry in experiment [19] and in [20] was “inactive” throughout.

In the case of `CC(C)(C#N)N=NC(C)(C)C#N`, the Potency entry in experiment [1], in experiment [2], in [3], in experiment [4], in experiment [5] and in [6] was “inactive” each time. In addition, the Potency result in [7], in [8], in [9], in experiment [10], in [11] and in [12] was “inactive” in each case. Also, the Potency entry in experiment [13], in experiment [14], in [15], in experiment [16], in experiment [17] and in experiment [18] was “inactive” each time. Moreover, the Potency entry in [19] was “inactive”.

On to `Brc1ccc(Oc2cc(Br)c(Br)cc2Br)c(Br)c1`, for which the Potency result in experiment [1], in experiment [3], in [4], in experiment [5], in [6] and in experiment [7] was “inactive” in each case. Besides, the Potency result in [8], in experiment [9], in experiment [10], in experiment [11], in [12] and in experiment [13] was “inactive” each time. Besides, the Potency entry in [14], in experiment [15], in experiment [16], in experiment [17], in experiment [18] and in experiment [19] was “inactive” in each case. Further, the Potency entry in experiment [20] is “inactive”. In addition, in experiment [2], the Potency is 12.3 µM (active).

Regarding `c1ccc(NNc2ccccc2)cc1`, the Potency entry in experiment [1], in experiment [3], in experiment [4], in [5], in [6] and in experiment [7] was “inactive” each time. Further, the Potency entry in [8], in experiment [9], in [10], in [11], in experiment [12] and in [13] was “inactive” throughout. Moreover, the Potency result in [14], in experiment [15], in experiment [16], in experiment [17], in [18] and in [19] was “inactive” each time. The Potency result in experiment [20] was “inactive”. In experiment [2], the Potency is 55 µM (active).

As to `CCc1cccc(C)c1N(C(=O)CCl)C(C)COC` (centres undefined), the Potency result in [1], in experiment [3], in experiment [4], in experiment [5], in experiment [6] and in experiment [7] was “inactive” in each case. Moreover, the Potency entry in experiment [8], in [9], in experiment [10], in [11], in experiment [12] and in experiment [13] was “inactive” each time. In addition, the Potency result in experiment [14], in experiment [15], in experiment [16], in experiment [17], in [18] and in experiment [19] was “inactive” in each case. The Potency entry in experiment [20] is “inactive”. Moreover, the Potency in experiment [2] is 57.6 µM (active).

With `Cl/C=C\C[N+]12CN3CN(CN(C3)C1)C2`, the Potency result in experiment [1], in experiment [3], in experiment [4], in [5], in [6] and in experiment [7] was “inactive” each time. The Potency entry in experiment [8], in experiment [9], in experiment [10], in experiment [11], in experiment [12] and in experiment [13] was “inactive” throughout. The Potency result in [14], in [15], in experiment [16], in experiment [17], in experiment [18] and in experiment [19] was “inactive” in each case. In addition, the Potency result in experiment [20] is “inactive”. Further, in experiment [2], the Potency is 68.6 µM (active).

(Values after PubChem BioAssay (Tox21).)
